Records with an inconclusive call do not appear. Active and inactive are the calls of the source. Unless noted, calls come from the whole dose curve; as a rule, active = well fitted curve in the direction sought with a large enough effect; inconclusive = small, poorly fitted or top-dose-only effect, or another doubt; inactive = no such curve, though single readings can be large; an effect the other way counts as inactive or inconclusive.
Tests used:
[1] = Cytometric Cell-Based qHTS for Inhibitors of the mTORC1 Signaling Pathway in MEF (Tsc2-/-, p53-/-) Cells (AID 2660);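 note: percent of cells above a phospho-rpS6 to PI ratio cutoff in each well; series mostly up to about 38 µM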
How it was run: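 Cells are plated, treated with compound for 24 hrs at 37 degree Celsius, then fixed, blocked and immunostained for phospho-rpS6 Ser235/236. Propidium iodide counterstain follows. Per-well % positive cells is derived from the PI-normalized phospho-S6 signal.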

[2] = High Content Imaging Cell-Based qHTS for Inhibitors of the mTORC1 Signaling Pathway in MEF (Tsc2-/-, p53-/-) Cells (AID 2666);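 note: percent of cells scored positive for phospho-rpS6 Ser235/236 immunostaining by imaging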
How it was run: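 Phospho-rpS6 (Ser235/236) immunofluorescence, normalized and scored as % positive cells using rapamycin and DMSO controls, was read in empty-vector Tsc2-/-, p53-/- MEFs after 24 h compound exposure at 37 C; propidium iodide counted cells.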

[3] = High Content Imaging Cell-Based qHTS for Inhibitors of the mTORC1 Signaling Pathway in MEF Cells (AID 2667);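 note: Tsc2-/- p53-/- MEFs stably re-expressing wild-type Tsc2 exposed 24 h; series mostly up to about 38 µM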
How it was run: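 WT MEFs (Tsc2-/-, p53-/- re-expressing Tsc2), in DMEM + 10% FBS, were treated with compound for 24 h at 37 C. Cells were then fixed and stained for phospho-rpS6 Ser235/236 with propidium iodide as cell count. Values are % positive cells, with thresholds set against rapamycin-treated cells.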

[4] = Cytometry Cell-Based qHTS for Inhibitors of the mTORC1 Signaling Pathway in MEF cells (AID 2668);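 note: Tsc2-/- p53-/- mouse embryonic fibroblasts stably re-expressing wild-type Tsc2; percent cells positive for phospho-rpS6 Ser235/236 relative to propidium iodide stain; series mostly up to about 38 µM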
How it was run: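 Read-out: phospho-rpS6 Ser235/236 immunofluorescence normalized to propidium iodide intensity, scored as % active cells against a rapamycin (7.5 nM) threshold. Cells: Tsc2-/-, p53-/- MEFs stably expressing WT Tsc2, compound-treated 24 hrs at 37 degree Celsius.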

[5] = Validation screen for small molecules that induce DNA re-replication in MCF 10A normal breast cells (AID 463097); note: nearly all actives have a fitted effect of over 60% in size
How it was run: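 250 MCF 10A cells/well; compound pin-transferred; 48 hr, 37 C, 5% CO2; Hoechst 40 min; imaged 405/500-530 nm. Hits = more high-intensity nuclei.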

[6] = biological target: Ubiquitin carboxyl-terminal hydrolase 2 (Homo sapiens) (UniProt O75604); test: qHTS Validation Assay for Inhibitors of Ubiquitin-specific Protease USP2a Using CHOP2 as the Reporter (AID 463106)
Ubiquitin carboxyl-terminal hydrolase 2 (Homo sapiens), sequence (O75604 whole entry, looked up): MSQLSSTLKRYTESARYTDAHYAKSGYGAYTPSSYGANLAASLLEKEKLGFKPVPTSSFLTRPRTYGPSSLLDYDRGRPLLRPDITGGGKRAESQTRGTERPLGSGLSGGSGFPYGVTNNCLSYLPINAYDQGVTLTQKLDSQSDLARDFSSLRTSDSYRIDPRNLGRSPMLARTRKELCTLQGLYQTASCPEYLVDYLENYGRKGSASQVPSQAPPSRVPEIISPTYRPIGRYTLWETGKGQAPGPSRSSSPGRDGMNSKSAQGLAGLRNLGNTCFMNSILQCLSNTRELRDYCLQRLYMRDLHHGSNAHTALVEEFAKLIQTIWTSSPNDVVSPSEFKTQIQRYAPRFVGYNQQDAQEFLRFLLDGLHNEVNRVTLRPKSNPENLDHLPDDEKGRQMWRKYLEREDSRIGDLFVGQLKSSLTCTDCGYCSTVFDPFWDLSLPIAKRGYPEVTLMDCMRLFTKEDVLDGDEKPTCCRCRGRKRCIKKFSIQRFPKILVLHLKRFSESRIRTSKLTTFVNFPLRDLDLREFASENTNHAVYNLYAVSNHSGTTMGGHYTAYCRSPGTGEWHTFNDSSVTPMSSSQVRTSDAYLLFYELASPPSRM
How it was run: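 USP2 core (10 nM final) was preincubated with compound 30 min at RT in pH 8.0 Tris/CaCl2/beta-ME/CHAPS buffer. Ub-CHOP2 and reporter substrate (25 nM final each) were then added, with fluorescence (Ex 485/Em 531) read after 60 min. Data were normalized to NEM full inhibition and fitted to concentration-response curves.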

[7] = biological target: DNA polymerase III PolC-type (Bacillus subtilis (strain 168)) (UniProt P13267); test: qHTS Validation Assay for the Inhibitors of DNA Replication in Gram-Positive Bacteria (AID 485295);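 note: reconstituted holoenzyme with PolC plus beta clamp SSB and primase; PicoGreen fluorescence of double-stranded DNA made on primed circular M13 template; series mostly up to about 57 µM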
DNA polymerase III PolC-type (Bacillus subtilis (strain 168)), sequence (P13267 whole entry, looked up): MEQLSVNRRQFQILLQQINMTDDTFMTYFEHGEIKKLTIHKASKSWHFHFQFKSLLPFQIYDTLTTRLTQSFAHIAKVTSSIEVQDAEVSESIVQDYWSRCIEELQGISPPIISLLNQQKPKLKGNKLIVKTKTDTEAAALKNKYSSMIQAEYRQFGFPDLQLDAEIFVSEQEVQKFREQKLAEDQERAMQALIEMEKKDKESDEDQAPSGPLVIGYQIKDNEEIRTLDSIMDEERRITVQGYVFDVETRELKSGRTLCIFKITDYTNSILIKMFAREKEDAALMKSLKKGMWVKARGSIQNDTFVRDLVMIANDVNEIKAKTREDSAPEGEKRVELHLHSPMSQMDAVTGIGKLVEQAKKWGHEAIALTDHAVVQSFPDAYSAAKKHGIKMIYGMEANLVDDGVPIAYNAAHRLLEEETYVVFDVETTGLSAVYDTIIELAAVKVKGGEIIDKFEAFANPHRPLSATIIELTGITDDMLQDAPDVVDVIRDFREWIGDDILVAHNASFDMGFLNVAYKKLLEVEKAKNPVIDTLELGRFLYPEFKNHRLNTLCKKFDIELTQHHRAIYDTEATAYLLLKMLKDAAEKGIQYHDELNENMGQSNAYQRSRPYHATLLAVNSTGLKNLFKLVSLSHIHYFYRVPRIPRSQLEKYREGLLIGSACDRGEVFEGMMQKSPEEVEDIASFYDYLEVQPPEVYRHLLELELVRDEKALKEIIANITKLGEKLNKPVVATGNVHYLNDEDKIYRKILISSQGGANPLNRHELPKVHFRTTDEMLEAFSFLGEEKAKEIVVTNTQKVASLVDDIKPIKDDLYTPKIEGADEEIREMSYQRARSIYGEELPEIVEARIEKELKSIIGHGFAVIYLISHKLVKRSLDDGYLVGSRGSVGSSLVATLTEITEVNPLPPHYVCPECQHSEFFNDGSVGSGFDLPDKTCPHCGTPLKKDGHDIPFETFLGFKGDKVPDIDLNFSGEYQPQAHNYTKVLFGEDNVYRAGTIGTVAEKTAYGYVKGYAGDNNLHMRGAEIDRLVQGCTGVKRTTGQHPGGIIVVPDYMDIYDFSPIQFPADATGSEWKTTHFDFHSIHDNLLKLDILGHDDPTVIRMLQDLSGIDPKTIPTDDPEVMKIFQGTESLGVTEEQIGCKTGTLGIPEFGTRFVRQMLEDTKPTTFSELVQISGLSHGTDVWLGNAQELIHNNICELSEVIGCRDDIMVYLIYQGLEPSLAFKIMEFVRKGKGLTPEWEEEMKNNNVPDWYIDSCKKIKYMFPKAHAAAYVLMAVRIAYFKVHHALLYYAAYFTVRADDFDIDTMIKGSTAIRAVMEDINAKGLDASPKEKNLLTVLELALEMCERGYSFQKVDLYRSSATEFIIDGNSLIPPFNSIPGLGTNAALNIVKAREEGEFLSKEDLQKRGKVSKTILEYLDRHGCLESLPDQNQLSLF
How it was run: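 PicoGreen fluorescence (ex 480–485/em 535–540 nm) reports dsDNA synthesized on ssM13Gori template with dNTPs/NTPs. Enzyme: holoenzyme rebuilt from purified PolC, beta subunit, SSB and primase. Compound preincubated before substrate addition; RT throughout.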

[8] = biological target: Tumor susceptibility gene 101 protein (Homo sapiens) (UniProt Q99816); test: qHTS Validation Assay for Iinhibitors of HIV-1 Budding by Blocking the Interaction of PTAP/TSG101 (AID 485342; calls by dose curve)
Tumor susceptibility gene 101 protein (Homo sapiens), sequence (Q99816 whole entry, looked up, the tested form may be a part): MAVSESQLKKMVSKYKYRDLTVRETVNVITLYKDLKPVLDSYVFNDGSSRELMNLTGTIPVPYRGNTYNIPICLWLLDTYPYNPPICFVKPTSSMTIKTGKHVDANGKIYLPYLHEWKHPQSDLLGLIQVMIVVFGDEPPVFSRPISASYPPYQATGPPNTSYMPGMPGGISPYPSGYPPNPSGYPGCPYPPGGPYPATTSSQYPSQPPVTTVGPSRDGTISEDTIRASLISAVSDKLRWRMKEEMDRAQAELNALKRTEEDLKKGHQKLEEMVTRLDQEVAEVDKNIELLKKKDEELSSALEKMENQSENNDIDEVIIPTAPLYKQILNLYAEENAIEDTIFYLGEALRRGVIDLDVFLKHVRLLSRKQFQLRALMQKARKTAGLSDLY
How it was run: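 FP read-out: FITC-PTAP peptide, 50 nM final, binding Tsg101 binding domain, 10 uM final; 20 min r.t.; 10 mM HEPES pH 7.5, 0.15 M NaCl, 0.01% Tween 20, 3 mM EDTA, 0.1 mM TCEP.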

[9] = qHTS Validation Assay to Find Inhibitors of Chronic Active B-Cell Receptor Signaling (AID 485345; active = well fitted curve in the direction sought with a large enough effect in the main read-out, with a control signal flat, not every such curve was filed as active)
How it was run: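 TMD8 ABC-DLBCL cells stably carrying doxycycline-inducible IkappaBalpha–green luciferase fusion plus unfused red luciferase; compounds 46 uM to 3 nM, 4 h at 37C with doxycycline. Corrected green/red luminescence ratio normalized to 10 uM MG-132 and basal cell wells; curves fitted.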

Measured: Potency

Cc1nc(N=Nc2ccc(C(=O)O)cc2)c(COP(=O)(O)O)c(C=O)c1O
inactive: all assays above

NC1(C(=O)O)CCCCC1
inactive: all assays above

OCC1NCC(O)C(O)C1O (stereo unspecified)
inactive: all assays above

COc1ccc2c(c1)c(CC(=O)O)c(C)n2C(=O)c1ccccc1
not listed: [8]
inactive: all other assays above

Oc1cc(O)c2c(c1)O[C@H](c1ccc(O)c(O)c1)[C@@H](O)C2
inactive: all assays above

CC[N+](CC)(CC)CC(=O)Nc1c(C)cccc1C
inactive: all assays above

O=C(O)c1ccccc1Nc1ccccc1
not listed: [8]
inactive: all other assays above

CC(=O)O[C@H]1CC2(C)[C@@H](C[C@@H](O)[C@H]3[C@@]4(C)CC[C@@H](O)[C@@H](C)[C@@H]4CC[C@@]32C)C1=C(CCC=C(C)C)C(=O)O (stereo partly specified)
inactive: all assays above

N=C(N)c1ccc(N)cc1
inactive: all assays above

COc1ccc2c(c1)c(CC(=O)O)c(C)n2Cc1ccc(Cl)cc1
inactive: all assays above

N[C@@H](Cc1c[nH]c2ccccc12)C(=O)O
inactive: all assays above

NCC(O)c1ccc(O)c(O)c1 (stereo unspecified)
not listed: [8]
inactive: all other assays above

N#CC(C#N)=C(N)/C(C#N)=C/c1ccc(O)cc1
inactive: all assays above

CN[C@H](CC(=O)O)C(=O)O
inactive: all assays above

N[C@@H](Cc1ccc(O)c(I)c1)C(=O)O
not listed: [8]
inactive: all other assays above

CO/N=C(\C(=O)N[C@@H]1C(=O)N2C(C(=O)O)=C(CSc3nc(=O)c(O)nn3C)CSC12)c1csc(N)n1 (stereo partly specified)
inactive: all assays above

O=c1onc2n1-c1cc(Br)ccc1OC2
not listed: [8]
inactive: all other assays above

COc1cc(CNC(=O)CCCCCCC(C)C)ccc1O
inactive: all assays above

CN1CCC2(CCN3CCc4c(oc5ccccc45)C3C2)N(C)C1=O (stereo unspecified)
not listed: [8]
inactive: all other assays above

NC(C(=O)N[C@@H]1C(=O)N2C(C(=O)O)=C(Cl)CS[C@H]12)c1ccccc1 (stereo partly specified)
inactive: all assays above

Cc1nc(N=Nc2ccc(S(=O)(=O)O)cc2S(=O)(=O)O)c(COP(=O)(O)O)c(C=O)c1O
not listed: [8]
inactive: all other assays above

N[C@H](C(=O)O)[C@H]1C[C@@H]1C(=O)O
not listed: [8]
inactive: all other assays above

COc1cc2c(CCNC(C)=O)c[nH]c2cc1O
inactive: all assays above

[Li+]
inactive: all assays above

CC(=O)N[C@@H](Cc1c[nH]c2ccccc12)C(=O)OCc1cc(C(F)(F)F)cc(C(F)(F)F)c1
inactive: all assays above

NC(=O)c1cc[n+](CC2=C(C(=O)O)N3C(=O)[C@@H](NC(=O)[C@@H](c4ccccc4)S(=O)(=O)[O-])[C@H]3SC2)cc1
inactive: all assays above

— PubChem BioAssay (NCATS)
